# Screening results from PubChem BioAssay.
# HT1080-NT tox: qHTS for induction of synthetic lethality in tumor cells producing 2HG: qHTS for the HT-1080-NT fibrosarcoma cell line | Potency, µM (top dose mostly 46.1 µM), most hits filed as cytotoxic | actives 1.6% (n = 360,000) | HT-1080-NT fibrosarcoma viability, CellTiter-Glo ATP luminescence, 48 h;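 further: NT is the 2HG producing partner of a matched IDH1 knockdown line; nearly all actives have a fitted effect of over 55% in size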
#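 HT-1080-NT fibrosarcoma cells (2HG-overproducing), 750 cells/well in RPMI with 5% FBS, dosed after 2 h and incubated 48 h at 37C. CellTiter-Glo luminescence normalized to DMSO and no-cell wells; concentration-response curves fitted and classed.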
# HT1080 IDH1KD tx: qHTS for induction of synthetic lethality in tumor cells producing 2HG: qHTS for the HT-1080-IDH1KD cell line. actives 2% (n = 360,000). Potency, µM (series often up to 46.1 µM), hits mostly cytotoxic. HT-1080 IDH1 knockdown viability, ATP luminescence, 48 h
#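 In this qHTS, HT-1080 cells depleted of IDH1 are exposed for 48 h at 37 °C to compound titrations. Toxicity is scored from CellTiter-Glo luminescence, with DMSO as full viability and medium alone as none.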
# KB-V1 cytotox: qHTS assay for MDR1-selective chemotherapeutics: Primary screen using the drug-selected MDR subline cells KB-V1; KB-V1 MDR cells viability, CellTiter-Glo, 72 h; actives 3.4% (n = 400,000); Potency, µM (top dose mostly 46.1 µM), actives largely listed as cytotoxic; further: nearly all actives have a fitted effect of over 60% in size
#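 In this primary screen, KB-V1 cells overexpressing P-gp are incubated with library compounds (lowest to highest concentration) for 72 h at 37 degrees C before a luminescent ATP viability read.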
# KB-3-1 tox: qHTS assay for MDR1-selective chemotherapeutics: Primary screen using the parental adenocarcinoma cell KB-3-1; KB-3-1 viability, CellTiter-Glo ATP luminescence, 72 h; Potency, µM (doses to about 46.1 µM), actives largely listed as cytotoxic; actives 1.4% (n = 400,000); further: nearly all actives have a fitted effect of over 60% in size
#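 Cytotoxicity in the drug-sensitive parental line KB-3-1 was scored as loss of CellTiter-Glo luminescence following 72 h incubation with compound. Values come from curve fitting of normalized concentration-response data.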
# SW480 rereplic: A quantitative high throughput screen for small molecules that induce DNA re-replication in SW480 colon adenocarcinoma cells. SW480 DNA re-replication, Hoechst DNA content imaging, 48 h. Potency, µM (series often up to 46.1 µM), most hits filed as activators. actives 1.8% (n = 340,000); further: nearly all actives have a fitted effect of over 55% in size
#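 Image-based read-out: total Hoechst fluorescence of nuclei (405 nm excitation, 500-530 nm emission), with hits raising the fraction of high-intensity nuclei. SW480 colon cells incubated 48 hr with compounds at 37 C.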
# MCF10A rereplic: A quantitative high throughput screen for small molecules that induce DNA re-replication in MCF 10a normal breast cells; MCF 10A DNA re-replication, Hoechst nuclear intensity, 48 h; Potency, µM (titrated, usually from 46.1 µM), hits mostly activators; actives 2.9% (n = 350,000); further: nearly all actives have a fitted effect of over 50% in size
# A number is an active result; . = inactive; ? = inconclusive; / = no result given. In the library only some 8% were active in any assay of this set; here they are far more common. The call rests on the fitted dose curve; in most records, active means well fitted curve in the direction sought with a large enough effect; inconclusive means small, poorly fitted or top-dose-only effect, or another doubt; inactive means no such curve, though single readings can be large; an effect the other way counts as inactive or inconclusive.
SMILES,HT1080-NT tox,HT1080 IDH1KD tx,KB-V1 cytotox,KB-3-1 tox,SW480 rereplic,MCF10A rereplic
C=C(NC(=O)C(=C)NC(=O)c1csc(C2=NC3c4csc(n4)C4NC(=O)c5csc(n5)C(C(C)(O)C(C)O)NC(=O)C5CSC(=N5)/C(=C/C)NC(=O)C(C(C)O)NC(=O)c5csc(n5)C3(CC2)NC(=O)C(C)NC(=O)C(=C)NC(=O)C(=C)NC(=O)C(C(C)C)NC2C=Cc3c(C(C)O)cc(nc3C2O)C(=O)OC4C)n1)C(N)=O (centres undefined),?,5.2µM,?,?,1.2µM,?
O=C1CN(CCN2CC(=O)NC(=O)C2)CC(=O)N1,/,/,.,.,/,/
COc1ccccc1CNC(=O)c1cc2ccc3ccc(C)[nH]c3c2n1,/,/,?,.,/,/
CCn1cc(C(=O)N2CCN(c3ccccc3F)CC2)c(=O)c2cc(S(=O)(=O)N(C)C3CCCCC3)ccc21,/,/,.,.,/,/
CCOC(=O)c1c(S(=O)(=O)N2CCC(C(=O)N3CCN(c4cccc(C)c4C)CC3)CC2)c(C)n(C)c1C,/,/,.,.,/,/
O=S(=O)(c1ccc(F)cc1)c1nc(-c2ccco2)oc1Nc1ccc(F)cc1,.,.,.,.,.,?
N#C/C(=C\c1ccc(C(=O)O)cc1)c1ccccn1,.,.,.,.,.,.
COc1ccc(NC(=O)C23CCC(C)(C(=O)O2)C3(C)C)cc1 (centres undefined),.,.,.,.,5.17µM,0.517µM
CC(C)Cn1cc(NC(=O)NCc2cccc(Cl)c2)c2ccccc2c1=O,/,/,.,.,/,/
COc1ccc(OC)c(C2=Nn3c(nnc3-c3cc(C)[nH]n3)SC2)c1,.,.,?,.,.,.
O=C(COc1ccc(F)cc1)OCc1cc(=O)n2nc(C3CC3)sc2n1,/,/,.,.,/,/
N#Cc1ccsc1NC(=O)CN(Cc1ccccc1)Cc1ccccc1,.,.,10.3µM,?,.,?
COC(=O)[C@@]1(Cc2ccc(OC)cc2)[C@H]2c3cc(C(=O)N4CCCC4)n(Cc4ccsc4Br)c3C[C@H]2CN1C(=O)c1ccccc1,?,?,?,18µM,/,/
O=C(/C=C/c1ccco1)Oc1cccc2cccnc12,?,20.6µM,.,.,?,.
COc1ccc(-c2nnc(NC(=O)c3ccc(S(=O)(=O)N4CCc5ccccc5C4)cc3)o2)cc1,?,.,10µM,?,?,.
CCOC(=O)C1=C(Nc2ccccc2)CC(C)(O)C(C(=O)OCC)C1c1ccc(Cl)cc1 (centres undefined),.,.,21µM,?,.,?
CC(C)Nc1nc(NCc2ccccc2)c2sccc2n1,23µM,?,?,?,/,/
C=CCn1c(COc2cccc(C)c2)nnc1SCC(=O)NC(=O)NCc1ccco1,.,.,.,.,.,18µM
O=C(Nc1ccccc1NC(=O)NC1CCCCC1)NC1CCCCC1,.,.,.,?,?,3.7µM
Fc1ccc(-c2nc3ccccn3c2NCc2ccc3c(c2)OCO3)cc1,.,.,.,.,?,11µM
N#C/C(=C\c1cccnc1)c1ccc(Br)cc1,.,.,.,.,.,.
C=CCOc1ccc(C2C(C#N)=C(N)N(Nc3ccccc3)C3=C2C(=O)CCC3)cc1OC (centres undefined),?,?,.,?,?,23µM
CC1=C(C(=O)N2CCCCCC2)CC(CC(=O)NCc2cccc3ccccc23)C(=O)N1CCC1=CCCCC1 (centres undefined),?,?,18µM,?,/,/
CCC(C)C(NC(=O)C1CCC(C)CC1)C(=O)Nc1cc(OC)ccc1OC (centres undefined),.,?,2.6µM,.,.,.
COc1ccc(C(=O)N2CCN(S(=O)(=O)c3ccc4c(c3)OCCO4)CC2)cc1,.,.,.,.,/,/
